One sequence from PMC7862700, “An all-to-all approach to the identification of sequence-specific readers for epigenetic DNA modifications on cytosine” can be followed below.

Common to all, as to experiment: DAPPL (digital affinity profiling via proximity ligation, sequencing); 10 mM Tris-HCl pH 7.5, 50 mM NaCl, 1 mM DTT, 4% glycerol, room temperature, 30 min; GST-TFs on glutathione beads, 16-mer random dsDNA library, 0.1% formaldehyde crosslink after washing; high values mean tight binding
One assay deals with T1, FLI1 (Homo sapiens, UniProt Q01543 1-452).
T1 sequence: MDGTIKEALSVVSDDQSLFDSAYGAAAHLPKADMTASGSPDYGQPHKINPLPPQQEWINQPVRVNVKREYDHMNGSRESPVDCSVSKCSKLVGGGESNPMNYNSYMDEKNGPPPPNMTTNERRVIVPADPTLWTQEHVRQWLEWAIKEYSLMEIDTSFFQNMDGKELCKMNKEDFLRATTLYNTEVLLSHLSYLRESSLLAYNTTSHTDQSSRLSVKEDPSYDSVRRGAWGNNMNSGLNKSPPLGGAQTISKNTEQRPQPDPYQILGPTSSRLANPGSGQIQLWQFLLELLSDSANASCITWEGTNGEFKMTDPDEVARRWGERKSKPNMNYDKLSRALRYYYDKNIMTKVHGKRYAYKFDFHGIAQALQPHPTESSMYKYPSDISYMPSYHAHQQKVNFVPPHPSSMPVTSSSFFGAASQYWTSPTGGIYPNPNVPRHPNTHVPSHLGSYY
The note with it: protein: recombinant; tags: N-terminal GST; dsDNA, one strand shown. Summed up:
(§1)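 Beads coated with glutathione captured GST-fused human transcription factors that had been expressed in yeast, and the factors were then given DNA barcodes and pooled with a tag-only sample. The pools were incubated with 200 nmole of a random double-stranded 16-mer DNA library in Tris/NaCl/DTT/glycerol buffer for 30 min at room temperature, washed, crosslinked with 0.1% formaldehyde and proximity-ligated with BsaI/T4 ligase at 37 °C for 1 h. PCR amplification and Illumina NextSeq500 sequencing came last. Binding signal is each hexamer's read frequency for a factor divided by its frequency for the tag-only sample.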

For the next assay, the target named is T2, ELK1 (Homo sapiens, UniProt P19419 1-428).
T2 sequence: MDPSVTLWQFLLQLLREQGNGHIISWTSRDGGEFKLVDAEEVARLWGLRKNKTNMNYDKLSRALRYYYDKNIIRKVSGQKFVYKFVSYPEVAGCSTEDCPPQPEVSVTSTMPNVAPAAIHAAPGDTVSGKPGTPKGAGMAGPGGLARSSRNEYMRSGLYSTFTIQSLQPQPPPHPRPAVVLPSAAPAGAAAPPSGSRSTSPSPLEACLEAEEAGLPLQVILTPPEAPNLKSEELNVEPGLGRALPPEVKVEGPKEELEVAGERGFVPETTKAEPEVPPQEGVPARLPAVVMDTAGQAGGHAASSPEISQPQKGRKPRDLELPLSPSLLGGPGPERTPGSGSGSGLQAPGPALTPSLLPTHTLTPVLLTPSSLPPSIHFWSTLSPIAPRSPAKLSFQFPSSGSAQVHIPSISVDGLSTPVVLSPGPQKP
As to conditions: protein: recombinant; tags: N-terminal GST; dsDNA, one strand shown. A digest of the protocol:
as §1

Another assay deals with T3, ERG (Homo sapiens, UniProt P11308 1-479).
T3 sequence: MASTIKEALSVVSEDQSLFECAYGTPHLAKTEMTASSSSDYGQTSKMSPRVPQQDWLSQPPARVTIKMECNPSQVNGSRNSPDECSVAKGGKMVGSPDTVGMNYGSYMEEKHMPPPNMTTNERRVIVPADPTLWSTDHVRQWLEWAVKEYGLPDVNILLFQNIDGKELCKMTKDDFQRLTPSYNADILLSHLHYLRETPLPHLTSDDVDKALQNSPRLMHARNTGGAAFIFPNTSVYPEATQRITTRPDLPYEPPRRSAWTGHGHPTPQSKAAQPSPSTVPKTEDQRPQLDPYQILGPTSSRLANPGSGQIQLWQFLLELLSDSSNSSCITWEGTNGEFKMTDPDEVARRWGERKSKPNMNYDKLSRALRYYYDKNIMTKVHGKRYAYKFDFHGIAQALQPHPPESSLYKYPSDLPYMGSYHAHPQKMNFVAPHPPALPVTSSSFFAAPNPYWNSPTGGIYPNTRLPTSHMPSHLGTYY
The note with it: protein: recombinant; tags: N-terminal GST; dsDNA, one strand shown. A digest of the protocol: as §1

A further assay has as its target ELF1 (Homo sapiens, UniProt P32519 1-619). The note with it: protein: recombinant; tags: N-terminal GST; dsDNA, one strand shown. A digest of the protocol: as §1
For another assay, the target named is T4, EHF (Homo sapiens, UniProt Q9NZC4 1-300).
T4 sequence: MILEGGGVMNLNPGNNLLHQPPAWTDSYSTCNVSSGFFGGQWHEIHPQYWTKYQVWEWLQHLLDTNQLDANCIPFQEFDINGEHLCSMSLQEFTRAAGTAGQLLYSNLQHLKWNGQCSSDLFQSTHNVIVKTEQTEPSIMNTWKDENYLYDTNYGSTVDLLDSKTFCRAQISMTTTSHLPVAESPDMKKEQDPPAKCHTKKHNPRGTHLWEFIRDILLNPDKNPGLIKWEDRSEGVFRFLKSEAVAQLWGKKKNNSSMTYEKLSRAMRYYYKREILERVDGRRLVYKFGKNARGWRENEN
As to conditions: protein: recombinant; tags: N-terminal GST; dsDNA, one strand shown. A digest of the protocol:
as §1

The next assay addresses SPI1 (Homo sapiens, UniProt P17947 1-270). As to conditions: protein: recombinant; tags: N-terminal GST; dsDNA, one strand shown. A digest of the protocol:
as §1

For a further assay, the target named is SPIB (Homo sapiens, UniProt Q01892 1-262). As to conditions: protein: recombinant; tags: N-terminal GST; dsDNA, one strand shown. A digest of the protocol:
as §1

A further assay has as its target T5, ELK3 (Homo sapiens, UniProt P41970 1-407).
T5 sequence: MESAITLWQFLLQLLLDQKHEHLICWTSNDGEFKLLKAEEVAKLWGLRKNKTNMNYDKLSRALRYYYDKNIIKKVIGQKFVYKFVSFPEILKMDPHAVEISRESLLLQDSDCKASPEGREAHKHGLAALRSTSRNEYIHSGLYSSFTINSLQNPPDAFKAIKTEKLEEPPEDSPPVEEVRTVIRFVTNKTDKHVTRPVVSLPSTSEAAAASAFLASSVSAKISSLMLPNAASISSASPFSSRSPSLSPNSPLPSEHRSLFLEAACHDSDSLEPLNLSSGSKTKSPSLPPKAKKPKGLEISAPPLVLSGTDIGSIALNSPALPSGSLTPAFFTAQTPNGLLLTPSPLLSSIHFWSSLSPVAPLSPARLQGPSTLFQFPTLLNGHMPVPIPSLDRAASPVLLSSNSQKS
As to conditions: protein: recombinant; tags: N-terminal GST; dsDNA, one strand shown. A digest of the protocol: as §1

For another assay, the target named is ETV5 (Homo sapiens, UniProt P41161 1-510). The note with it: protein: recombinant; tags: N-terminal GST; dsDNA, one strand shown. A digest of the protocol:
as §1

For the next assay, the target named is HSF1 (Homo sapiens, UniProt Q00613 1-529). The note with it: protein: recombinant; tags: N-terminal GST; chain copies: 3; dsDNA, one strand shown. A digest of the protocol:
as §1

For a further assay, the target named is T6, SPIC (Homo sapiens, UniProt Q8N5J4 1-248).
T6 sequence: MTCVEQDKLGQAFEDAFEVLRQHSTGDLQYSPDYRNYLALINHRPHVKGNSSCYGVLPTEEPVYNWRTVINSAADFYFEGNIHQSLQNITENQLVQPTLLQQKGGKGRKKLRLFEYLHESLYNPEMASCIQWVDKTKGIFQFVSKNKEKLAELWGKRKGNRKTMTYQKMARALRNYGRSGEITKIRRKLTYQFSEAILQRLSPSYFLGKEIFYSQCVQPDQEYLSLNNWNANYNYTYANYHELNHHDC
The note with it: protein: recombinant; tags: N-terminal GST; dsDNA, one strand shown. Summed up: as §1

Another assay has as its target T7, ELK4 (Homo sapiens, UniProt P28324-2 1-405).
T7 sequence: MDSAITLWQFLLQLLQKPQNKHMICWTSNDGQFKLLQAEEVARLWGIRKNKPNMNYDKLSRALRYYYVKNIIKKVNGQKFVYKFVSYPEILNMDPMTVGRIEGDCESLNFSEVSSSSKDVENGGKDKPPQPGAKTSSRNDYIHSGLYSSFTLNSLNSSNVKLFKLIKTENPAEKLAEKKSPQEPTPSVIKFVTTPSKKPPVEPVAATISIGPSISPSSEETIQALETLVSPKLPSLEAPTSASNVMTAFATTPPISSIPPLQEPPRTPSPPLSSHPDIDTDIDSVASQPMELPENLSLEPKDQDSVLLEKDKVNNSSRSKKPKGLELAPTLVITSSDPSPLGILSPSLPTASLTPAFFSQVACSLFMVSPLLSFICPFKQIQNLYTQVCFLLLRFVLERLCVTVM
As to conditions: protein: recombinant; tags: N-terminal GST; dsDNA, one strand shown. A digest of the protocol:
as §1

In a further assay the target is T8, ETV2 (Homo sapiens, UniProt O00321 1-342).
T8 sequence: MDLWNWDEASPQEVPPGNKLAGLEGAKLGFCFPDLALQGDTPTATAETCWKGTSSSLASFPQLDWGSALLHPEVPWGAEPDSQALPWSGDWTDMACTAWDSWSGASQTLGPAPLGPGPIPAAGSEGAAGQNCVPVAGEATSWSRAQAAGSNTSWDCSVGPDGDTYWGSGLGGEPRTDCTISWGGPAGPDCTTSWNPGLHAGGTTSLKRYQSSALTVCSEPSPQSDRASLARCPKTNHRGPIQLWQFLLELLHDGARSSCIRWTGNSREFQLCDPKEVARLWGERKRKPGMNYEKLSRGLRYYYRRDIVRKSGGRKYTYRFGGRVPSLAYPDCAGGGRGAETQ
As to conditions: protein: recombinant; tags: N-terminal GST; dsDNA, one strand shown. Summed up: as §1

A further assay has as its target CRX (Homo sapiens, UniProt O43186 1-299). As to conditions: protein: recombinant; tags: N-terminal GST; dsDNA, one strand shown. Summed up:
as §1

The next assay has as its target ETV1 (Homo sapiens, UniProt P50549 1-477). The note with it: protein: recombinant; tags: N-terminal GST; dsDNA, one strand shown. Summed up: as §1

Sequence of ELF1 (P32519 whole entry): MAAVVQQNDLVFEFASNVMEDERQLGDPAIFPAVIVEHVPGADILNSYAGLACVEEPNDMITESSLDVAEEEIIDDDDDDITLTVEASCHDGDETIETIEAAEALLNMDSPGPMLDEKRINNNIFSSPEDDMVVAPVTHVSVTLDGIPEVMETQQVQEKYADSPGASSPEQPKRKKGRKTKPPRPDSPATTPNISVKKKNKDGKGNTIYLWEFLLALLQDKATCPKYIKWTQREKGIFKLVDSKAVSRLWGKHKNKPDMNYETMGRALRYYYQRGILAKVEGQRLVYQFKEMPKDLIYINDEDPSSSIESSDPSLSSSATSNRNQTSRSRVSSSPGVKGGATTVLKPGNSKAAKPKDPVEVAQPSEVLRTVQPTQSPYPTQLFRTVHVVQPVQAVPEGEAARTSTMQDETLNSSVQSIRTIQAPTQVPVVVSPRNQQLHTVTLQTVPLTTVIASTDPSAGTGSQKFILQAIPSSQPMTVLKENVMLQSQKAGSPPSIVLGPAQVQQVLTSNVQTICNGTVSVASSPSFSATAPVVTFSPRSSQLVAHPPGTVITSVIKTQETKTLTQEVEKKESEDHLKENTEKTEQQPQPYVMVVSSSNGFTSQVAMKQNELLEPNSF
Sequence of HSF1 (Q00613 whole entry): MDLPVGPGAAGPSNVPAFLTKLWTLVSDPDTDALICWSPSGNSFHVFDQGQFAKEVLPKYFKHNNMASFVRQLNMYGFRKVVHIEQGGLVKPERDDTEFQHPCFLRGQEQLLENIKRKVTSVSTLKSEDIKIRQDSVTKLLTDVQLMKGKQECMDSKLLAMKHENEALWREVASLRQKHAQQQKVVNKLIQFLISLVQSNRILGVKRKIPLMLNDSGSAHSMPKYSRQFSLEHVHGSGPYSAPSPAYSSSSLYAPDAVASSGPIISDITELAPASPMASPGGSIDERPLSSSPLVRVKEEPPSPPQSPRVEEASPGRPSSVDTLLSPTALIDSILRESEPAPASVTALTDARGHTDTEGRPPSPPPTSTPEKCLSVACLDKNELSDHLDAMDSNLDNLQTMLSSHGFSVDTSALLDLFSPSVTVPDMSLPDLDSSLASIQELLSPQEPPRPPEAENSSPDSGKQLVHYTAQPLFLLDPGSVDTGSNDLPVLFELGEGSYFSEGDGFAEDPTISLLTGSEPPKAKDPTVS
Sequence of ETV5 (P41161 whole entry): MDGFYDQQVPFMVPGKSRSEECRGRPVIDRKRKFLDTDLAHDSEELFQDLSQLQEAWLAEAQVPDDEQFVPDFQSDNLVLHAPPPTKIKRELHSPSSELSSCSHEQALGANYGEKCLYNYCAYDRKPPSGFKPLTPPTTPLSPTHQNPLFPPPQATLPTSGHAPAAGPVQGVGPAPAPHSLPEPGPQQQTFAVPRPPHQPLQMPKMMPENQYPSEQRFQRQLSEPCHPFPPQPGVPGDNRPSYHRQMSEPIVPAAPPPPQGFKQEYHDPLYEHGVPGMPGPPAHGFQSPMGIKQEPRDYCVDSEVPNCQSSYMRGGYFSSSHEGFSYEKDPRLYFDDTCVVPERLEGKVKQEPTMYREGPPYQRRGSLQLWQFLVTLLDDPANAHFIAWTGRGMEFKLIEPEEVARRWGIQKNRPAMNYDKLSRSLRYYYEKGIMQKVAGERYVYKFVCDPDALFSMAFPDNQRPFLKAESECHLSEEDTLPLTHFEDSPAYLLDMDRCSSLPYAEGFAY
Sequence of CRX (O43186 whole entry): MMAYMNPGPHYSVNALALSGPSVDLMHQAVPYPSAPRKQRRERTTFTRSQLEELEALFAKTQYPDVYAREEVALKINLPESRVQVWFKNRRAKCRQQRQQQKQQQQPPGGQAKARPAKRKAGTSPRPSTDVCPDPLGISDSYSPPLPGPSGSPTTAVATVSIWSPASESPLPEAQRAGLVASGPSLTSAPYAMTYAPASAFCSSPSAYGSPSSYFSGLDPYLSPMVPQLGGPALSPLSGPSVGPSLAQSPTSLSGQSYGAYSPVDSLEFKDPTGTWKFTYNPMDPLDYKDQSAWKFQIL
Sequence of SPIB (Q01892 whole entry): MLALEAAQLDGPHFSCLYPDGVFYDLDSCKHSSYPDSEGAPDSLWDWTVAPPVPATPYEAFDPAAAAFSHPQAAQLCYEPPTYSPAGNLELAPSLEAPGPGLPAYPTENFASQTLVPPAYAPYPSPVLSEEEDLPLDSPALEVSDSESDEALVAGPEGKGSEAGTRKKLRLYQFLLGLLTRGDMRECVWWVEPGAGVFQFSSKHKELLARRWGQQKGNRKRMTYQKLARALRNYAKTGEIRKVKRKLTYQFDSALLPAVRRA
Sequence of ETV1 (P50549 whole entry): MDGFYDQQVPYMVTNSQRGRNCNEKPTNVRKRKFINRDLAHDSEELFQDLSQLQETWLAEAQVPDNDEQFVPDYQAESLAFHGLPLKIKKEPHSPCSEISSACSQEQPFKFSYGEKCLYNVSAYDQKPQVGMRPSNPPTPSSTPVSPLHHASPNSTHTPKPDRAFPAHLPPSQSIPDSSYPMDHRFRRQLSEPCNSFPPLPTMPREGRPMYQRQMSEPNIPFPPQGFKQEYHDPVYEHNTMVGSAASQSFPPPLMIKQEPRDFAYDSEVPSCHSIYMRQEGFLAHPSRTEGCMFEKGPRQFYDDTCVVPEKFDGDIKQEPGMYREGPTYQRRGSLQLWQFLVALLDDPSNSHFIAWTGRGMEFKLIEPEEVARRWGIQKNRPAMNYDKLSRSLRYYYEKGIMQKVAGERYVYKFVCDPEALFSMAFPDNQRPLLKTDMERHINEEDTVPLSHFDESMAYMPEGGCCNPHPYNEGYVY

As to GAATTA, the binding signal was 1.09 fold enrichment (6-mer frequency, TF over GST control) in the assay with FLI1; 1.05 fold enrichment (6-mer frequency, TF over GST control) with ELK1; 1.01 fold enrichment (6-mer frequency, TF over GST control) with ERG; 1.04 fold enrichment (6-mer frequency, TF over GST control) in the assay with ELF1; 1.12 fold enrichment (6-mer frequency, TF over GST control) with EHF; 1.07 fold enrichment (6-mer frequency, TF over GST control) with SPI1. The binding signal in the assay with SPIB was 1.02 fold enrichment (6-mer frequency, TF over GST control); with ELK3, 1.12 fold enrichment (6-mer frequency, TF over GST control); in the assay with ETV5, 1.01 fold enrichment (6-mer frequency, TF over GST control); in the assay with HSF1, 1.72 fold enrichment (6-mer frequency, TF over GST control); with SPIC, 1.12 fold enrichment (6-mer frequency, TF over GST control); with ELK4, 1.09 fold enrichment (6-mer frequency, TF over GST control). Further, the binding signal with ETV2 is 1.02 fold enrichment (6-mer frequency, TF over GST control); with CRX, 2.39 fold enrichment (6-mer frequency, TF over GST control); with ETV1, 1.08 fold enrichment (6-mer frequency, TF over GST control).
